Laboratory results taken from paper PMC5700166.
Where a chain is given by its changes, count along the chain named.

Assays:
Assay in all cases: protein-binding microarray (PBM); PBM: ~300 nM protein, 6 mM HEPES pH 7.8, 80 mM KCl, 0.5 mM EDTA, 0.5 mM EGTA, 6% glycerol, 35 ng/ul poly-dIdC, 1% milk, 1 h, room temperature; Ap Aiptasia and Nv Nematostella (sea anemones) / Co Capsaspora / Aq Amphimedon (sponge) / Dm Drosophila / Hu human; RHD is the Rel homology domain; high values mean tight binding
Conditions in all cases: dsDNA, one strand shown
GST-Ap-NF-kB RHD = target: T1, GST-Ap-NF-kB RHD (Exaiptasia pallida (Aiptasia), UniProt A0A913YAJ5 2-422)
T1 sequence: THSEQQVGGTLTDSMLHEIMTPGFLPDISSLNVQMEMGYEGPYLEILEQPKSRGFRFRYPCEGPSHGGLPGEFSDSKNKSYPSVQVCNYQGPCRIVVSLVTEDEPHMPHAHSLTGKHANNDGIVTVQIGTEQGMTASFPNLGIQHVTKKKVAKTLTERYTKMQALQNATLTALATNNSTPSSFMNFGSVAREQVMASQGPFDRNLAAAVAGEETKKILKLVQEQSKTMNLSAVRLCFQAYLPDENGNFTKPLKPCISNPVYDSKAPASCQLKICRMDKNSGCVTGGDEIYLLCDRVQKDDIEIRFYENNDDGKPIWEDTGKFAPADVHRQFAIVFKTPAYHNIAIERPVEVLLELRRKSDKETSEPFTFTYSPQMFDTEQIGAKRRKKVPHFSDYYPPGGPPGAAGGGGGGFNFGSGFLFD

[1] = target: T2, GST-Nv-NF-kB (Cys allele) (Nematostella vectensis, UniProt E5G601 2-411)
T2 sequence: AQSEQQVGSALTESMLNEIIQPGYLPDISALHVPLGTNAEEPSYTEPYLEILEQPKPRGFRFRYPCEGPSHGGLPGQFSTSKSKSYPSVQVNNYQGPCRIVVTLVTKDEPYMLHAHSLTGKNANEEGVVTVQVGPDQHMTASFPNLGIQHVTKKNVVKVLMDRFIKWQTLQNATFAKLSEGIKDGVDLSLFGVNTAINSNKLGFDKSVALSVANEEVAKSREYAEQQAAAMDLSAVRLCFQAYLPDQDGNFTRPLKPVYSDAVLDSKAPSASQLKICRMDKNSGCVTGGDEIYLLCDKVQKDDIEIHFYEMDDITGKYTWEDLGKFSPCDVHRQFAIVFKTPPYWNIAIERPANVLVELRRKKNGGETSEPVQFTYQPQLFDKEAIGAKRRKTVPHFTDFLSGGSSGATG

[2] = target: T3, GST-Nv-NF-kB (Ser allele) (Nematostella vectensis, UniProt A7UNT2 2-411)
T3 sequence: T2 sequence with Q21R, C66S, S207N, E215Q, V217A, E225K, A268E, D399E

GST-Co-NF-kB = target: T4, GST-Co-NF-kB (Capsaspora owczarzaki, UniProt F1ARL5 200-546)
T4 sequence: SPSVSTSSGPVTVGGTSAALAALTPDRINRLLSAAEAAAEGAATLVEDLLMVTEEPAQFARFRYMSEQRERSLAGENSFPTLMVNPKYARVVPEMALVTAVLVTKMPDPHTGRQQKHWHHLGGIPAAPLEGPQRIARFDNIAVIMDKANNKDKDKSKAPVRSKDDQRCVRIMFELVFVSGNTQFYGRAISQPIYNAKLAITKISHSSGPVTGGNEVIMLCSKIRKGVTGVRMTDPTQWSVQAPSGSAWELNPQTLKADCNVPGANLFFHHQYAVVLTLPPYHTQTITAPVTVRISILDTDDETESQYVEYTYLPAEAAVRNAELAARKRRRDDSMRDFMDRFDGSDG

GST-Dm-Relish = target: T5, GST-Dm-Relish (Drosophila melanogaster, UniProt Q94527 99-473)
T5 sequence: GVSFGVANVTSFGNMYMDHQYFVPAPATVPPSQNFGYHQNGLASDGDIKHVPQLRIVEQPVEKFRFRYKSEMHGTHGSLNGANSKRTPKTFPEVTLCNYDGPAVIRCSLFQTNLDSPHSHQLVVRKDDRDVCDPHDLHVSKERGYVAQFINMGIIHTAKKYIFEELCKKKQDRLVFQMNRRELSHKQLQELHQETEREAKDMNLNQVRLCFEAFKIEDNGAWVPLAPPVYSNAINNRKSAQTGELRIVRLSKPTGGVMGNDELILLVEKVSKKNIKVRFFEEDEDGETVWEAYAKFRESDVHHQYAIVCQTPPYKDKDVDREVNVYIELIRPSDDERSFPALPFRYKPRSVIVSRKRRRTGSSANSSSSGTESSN

GST-Aq-NF-kB = target: T6, GST-Aq-NF-kB (Amphimedon queenslandica, UniProt A9Y5G7 2-389)
T6 sequence: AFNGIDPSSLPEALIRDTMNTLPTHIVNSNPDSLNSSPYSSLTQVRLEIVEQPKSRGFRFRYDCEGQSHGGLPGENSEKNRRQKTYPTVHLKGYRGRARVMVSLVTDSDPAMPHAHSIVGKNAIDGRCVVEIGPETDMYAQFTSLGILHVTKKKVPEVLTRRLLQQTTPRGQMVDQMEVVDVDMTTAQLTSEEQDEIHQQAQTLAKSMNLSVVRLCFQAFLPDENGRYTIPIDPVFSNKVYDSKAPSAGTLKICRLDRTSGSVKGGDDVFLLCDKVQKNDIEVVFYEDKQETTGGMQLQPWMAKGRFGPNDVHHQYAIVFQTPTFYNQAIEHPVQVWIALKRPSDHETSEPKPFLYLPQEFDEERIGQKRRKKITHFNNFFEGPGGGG

GST-Hu-p50 = GST-Hu-p50 (Homo sapiens, UniProt P19838 7-356)
GST-Hu-p50, sequence (P19838 7-356): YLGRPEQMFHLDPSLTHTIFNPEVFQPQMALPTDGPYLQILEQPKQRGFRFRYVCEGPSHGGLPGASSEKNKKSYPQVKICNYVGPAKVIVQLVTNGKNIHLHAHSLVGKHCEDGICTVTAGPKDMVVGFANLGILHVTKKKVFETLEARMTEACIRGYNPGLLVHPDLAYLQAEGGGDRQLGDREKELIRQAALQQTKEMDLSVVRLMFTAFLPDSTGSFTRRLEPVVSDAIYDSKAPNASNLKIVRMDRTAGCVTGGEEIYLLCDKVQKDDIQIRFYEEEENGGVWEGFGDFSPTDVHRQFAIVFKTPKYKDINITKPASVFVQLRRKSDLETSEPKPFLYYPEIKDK

Row | Sequence | binding signal (GST-Ap-NF-kB RHD) [z-score] | binding signal [1] [z-score] | binding signal [2] [z-score] | binding signal (GST-Co-NF-kB) [z-score] | binding signal (GST-Dm-Relish) [z-score] | binding signal (GST-Aq-NF-kB) [z-score] | binding signal (GST-Hu-p50) [z-score]
1 | CCGATTAACATCAAATTTTCCCGTGATGTTAATCGGGTCTTGATTCGCTTGACGCTGCTG | 4.26 | 6.26 | 7.05 | 6.38 | 3.36 | 5.86 | 4.58
2 | CCGATTAACATCAGGGGCAGGGATGATGTTAATCGGGTCTTGATTCGCTTGACGCTGCTG | 2.32 | 1.46 | 1.47 | 1.59 |  | 2.02 | 2.01
3 | CCGATTAACATCAGGGAAAACTATGATGTTAATCGGGTCTTGATTCGCTTGACGCTGCTG | 3.76 | 5.55 | 7.33 | 5.67 | 1.67 | 4.07 | 4.03
4 | CCGATTAACATCACCCCGTCCCCTGATGTTAATCGGGTCTTGATTCGCTTGACGCTGCTG | 4.62 | 3.83 | 3.99 | 3.98 | 2.65 | 4.15 | 3.21
5 | CCGATTAACATCATCCTGGGAAATGATGTTAATCGGGTCTTGATTCGCTTGACGCTGCTG | 1.13 | 2.18 | 1.37 | 2.72 |  | 1.03 | 1.74
6 | CCGATTAACATCAGGCAACTCCCTGATGTTAATCGGGTCTTGATTCGCTTGACGCTGCTG | 1.44 | 2.44 | 1.64 | 1.09 |  | 4.28 | 2.67
7 | CCGATTAACATCAGGGGAACGCATGATGTTAATCGGGTCTTGATTCGCTTGACGCTGCTG | 5.31 | 5.4 | 6.49 | 4.99 | 2.68 | 3.75 | 4.2
8 | CCGATTAACATCAGAAAAGTCCCTGATGTTAATCGGGTCTTGATTCGCTTGACGCTGCTG | 7.92 | 10.1 | 9.94 | 1.28 | 8.36 | 8.15 | 6.91
9 | CCGATTAACATCAGGGGAGTGGATGATGTTAATCGGGTCTTGATTCGCTTGACGCTGCTG | 3.01 | 2.86 | 3.98 | 1.84 |  | 2.85 | 2.9
10 | CCGATTAACATCAGGGAAATGTATGATGTTAATCGGGTCTTGATTCGCTTGACGCTGCTG | 3.08 | 4.81 | 4.88 | 3.3 |  | 4.45 | 3.4
11 | CCGATTAACATCAAAGGGAATAGTGATGTTAATCGGGTCTTGATTCGCTTGACGCTGCTG | 2.26 | 2.76 | 2.94 | 1.98 |  | 2.54 | 1.25
12 | CCGATTAACATCAACTTGGGAAATGATGTTAATCGGGTCTTGATTCGCTTGACGCTGCTG | 1.31 | 2.47 | 2.1 | 2.33 |  | 1.15 | 1.54
13 | CCGATTAACATCAAAACCCCCCGTGATGTTAATCGGGTCTTGATTCGCTTGACGCTGCTG | 8.43 | 6.29 | 7.17 | 5.04 | 10.2 | 7.07 | 6.96
14 | CCGATTAACATCAGACATTCCCCTGATGTTAATCGGGTCTTGATTCGCTTGACGCTGCTG | 7.03 | 8.78 | 8.26 | 5.38 | 4.78 | 6.59 | 5.51
15 | CCGATTAACATCAGGGGATCTTATGATGTTAATCGGGTCTTGATTCGCTTGACGCTGCTG | 7.32 | 7.01 | 7.89 | 3.1 | 6.67 | 6.41 | 6.06
16 | CCGATTAACATCATGTTAGGGAATGATGTTAATCGGGTCTTGATTCGCTTGACGCTGCTG | 1.38 | 3.63 | 2.76 | 1.51 |  | 4.43 | 2.03
17 | CCGATTAACATCAAGAACTTCCCTGATGTTAATCGGGTCTTGATTCGCTTGACGCTGCTG | 3.37 | 3.73 | 3.72 | 2.1 | 2.86 | 4.6 | 2.19
18 | CCGATTAACATCAGGGACTTTCATGATGTTAATCGGGTCTTGATTCGCTTGACGCTGCTG | 6.28 | 7.24 | 7.09 | 1.04 | 5.59 | 6.22 | 5.49

Row | Sequence | binding signal (GST-Ap-NF-kB RHD) [z-score] | binding signal [1] [z-score] | binding signal [2] [z-score] | binding signal (GST-Co-NF-kB) [z-score] | binding signal (GST-Dm-Relish) [z-score] | binding signal (GST-Aq-NF-kB) [z-score] | binding signal (GST-Hu-p50) [z-score]
19 | CCGATTAACATCAATCTCCCCCATGATGTTAATCGGGTCTTGATTCGCTTGACGCTGCTG | 6.53 | 4.32 | 6.24 | 8.65 | 2.05 | 3.51 | 5.94
20 | CCGATTAACATCACTCTTTTCCCTGATGTTAATCGGGTCTTGATTCGCTTGACGCTGCTG | 2.32 | 3.09 | 4.46 | 2.99 |  | 2.63 | 1.85
21 | CCGATTAACATCATCCCTCCCCATGATGTTAATCGGGTCTTGATTCGCTTGACGCTGCTG | 3.84 | 2.72 | 2.58 | 3.09 |  | 2.55 | 1.83
22 | CCGATTAACATCATCAGTTTCCCTGATGTTAATCGGGTCTTGATTCGCTTGACGCTGCTG | 2.11 | 3.16 | 4.41 | 2.69 |  | 2.58 | 1.61
23 | CCGATTAACATCAGAGTGGGAAATGATGTTAATCGGGTCTTGATTCGCTTGACGCTGCTG | 1 | 2.45 | 1.89 | 2.83 |  | 1.64 | 2.27
24 | CCGATTAACATCATGTACGGGAATGATGTTAATCGGGTCTTGATTCGCTTGACGCTGCTG | 1.13 | 2 | 1.46 | 2.7 |  | 3.27 | 1.26
25 | CCGATTAACATCAAATAAGTCCCTGATGTTAATCGGGTCTTGATTCGCTTGACGCTGCTG | 4.69 | 6.71 | 7 | 1.42 | 5.96 | 6.24 | 4.56
26 | CCGATTAACATCAGATATTACCCTGATGTTAATCGGGTCTTGATTCGCTTGACGCTGCTG | 2.58 | 3.48 | 3.01 | 2.75 |  | 4.82 | 2.16
27 | CCGATTAACATCAGATGGGAAAATGATGTTAATCGGGTCTTGATTCGCTTGACGCTGCTG | 2.47 | 4.24 | 5.39 | 2.47 |  | 2.28 | 2.37
28 | CCGATTAACATCACATCTCCCCCTGATGTTAATCGGGTCTTGATTCGCTTGACGCTGCTG | 6.34 | 4.75 | 5.94 | 7.54 | 2.35 | 4.36 | 5.73
29 | CCGATTAACATCAGGGGAGACAATGATGTTAATCGGGTCTTGATTCGCTTGACGCTGCTG | 3.1 | 3.18 | 4.37 | 4.18 |  | 2.2 | 2.14
30 | CCGATTAACATCAACAAATTCCCTGATGTTAATCGGGTCTTGATTCGCTTGACGCTGCTG | 3.83 | 5.69 | 6.87 | 4.16 | 5.03 | 4.44 | 4.56
31 | CCGATTAACATCAAAATTTCCCTTGATGTTAATCGGGTCTTGATTCGCTTGACGCTGCTG | 5.11 | 8.26 | 7.99 | 5.01 | 4.81 | 7.6 | 5.41
32 | CCGATTAACATCAAAATTCCCAGTGATGTTAATCGGGTCTTGATTCGCTTGACGCTGCTG | 3.76 | 5.07 | 4.98 | 4.87 | 5.12 | 4.23 | 4.24
33 | CCGATTAACATCAGGGGGTAACATGATGTTAATCGGGTCTTGATTCGCTTGACGCTGCTG | 4.79 | 3.69 | 4.43 | 7.22 | 2.49 | 3.72 | 4.06
34 | CCGATTAACATCAGGATTCTCCCTGATGTTAATCGGGTCTTGATTCGCTTGACGCTGCTG | 3.03 | 4.71 | 3.05 | 1.79 | 1.49 | 6.5 | 3.33
35 | CCGATTAACATCAAGGGGAATTATGATGTTAATCGGGTCTTGATTCGCTTGACGCTGCTG | 7.82 | 10.5 | 11.4 | 6.37 | 7.09 | 7.24 | 7.43
36 | CCGATTAACATCAGGGAACCACCTGATGTTAATCGGGTCTTGATTCGCTTGACGCTGCTG | 6.9 | 5.68 | 4.58 | 1.22 | 9.5 | 6.96 | 5.71
